Results taken from PubChem BioAssay (NCI).
About 83,000 compounds went through this panel and 20% of them were active in at least one assay; those are over-represented in the sample as a whole.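 Treatment: one concentration, 48 hours, 96-well format. Scoring: percent growth, with anything below 10 considered active.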 Active and inactive are the calls of the source.

What follows are compounds tested on HL-60(TB) leukemia (assay: NCI-60 one-dose screen, 48 h (100 = growth as untreated, 0 = no growth, -100 = all killed)). Details: 10 µM unless noted.

Compound	growth
COc1cccc(-c2nn(C(C)(C)C)cc2-c2ccnc(NCCCNS(=O)(=O)c3cccc4ccccc34)c2)c1	104% (inactive)
CN(CCOc1ccc(C#N)cc1)CCOc1ccc(C#N)cc1	42.4% (inactive)
Cc1cn(-c2cc(NC(=O)c3cncc(C#Cc4c(N)ncc5ccc(F)cc45)c3)cc(C(F)(F)F)c2)cn1	9.54% (active)
NCc1cn2cc(Cl)sc2n1	129% (inactive)
CCOC(=O)[C@@H](C)C[C@H](Cc1ccccc1)NC(=O)c1csc([C@@H](C[C@H](C(C)C)N(C)C(=O)[C@@H](NC(=O)[C@H]2C[C@H](O[Si](C)(C)C(C)(C)C)CCN2C)C(C)C)OC(C)=O)n1	-36.9% [9.25 µM] (active)
CSc1nc(S(C)(=O)=O)nc2[nH]c(=O)[nH]c12	108% (inactive)
COc1cc(/C=C/C(=O)c2ccc(Nc3nc(Nc4ccccc4)nc(Nc4ccc(Cl)cc4)n3)cc2)cc(OC)c1OC	64.5% (inactive)
COc1ccc(N=C(c2ccccc2)C2C(=O)c3ccccc3C2=O)cc1	61.3% (inactive)
COc1ccc(C(=S)N2CCN(c3ccccc3Cl)CC2)cc1OC	118% (inactive)
O=C(COc1ccc(/C=C2\Oc3ccc4ccccc4c3C2=O)cc1)c1ccc([N+](=O)[O-])cc1	75.9% (inactive)
Nc1ccc(-c2nc3ccc4[nH]ncc4c3c3c2CCCC3)cc1F	8.91% (active)
CCCCCCCCn1ccc2cc(NC(=O)Cn3cc(CN4CCN(CC)CC4)nn3)ccc21	63.9% (inactive)
COc1ccc2c(c1)cn1c3ccc(O)cc3nc(N)c21	-15.8% (active)
COc1ccc(OC)c(/C=C2\Oc3cc(O)ccc3C2=O)c1	95.7% (inactive)
CCCCCCCCCCNC(=O)CI	19.3% (inactive)
Cc1ncc(-c2ccoc2)c(NC2CCCCCC2)n1	96.1% (inactive)
CCN(C)c1ccccc1	100% (inactive)
CC(C)=CC(=O)C1C(=O)c2ccccc2C1=O	120% (inactive)
COP(=O)(OC)c1nnn(-c2cccc([N+](=O)[O-])c2)c1C	99.8% (inactive)
COc1ccc2c(c1)OC13Oc4cc(OC)ccc4C=C1CCCC3=C2	7.56% (active)

Compound	growth
O=C(/C=C\c1ccc2ccccc2n1)c1cc(Cl)ccc1O	89.8% (inactive)
CC(=O)O[C@H]1CC[C@@]2(C)C(=CC[C@@H]3[C@@H]2CC[C@]2(C)C(=O)N(O)C(=O)C[C@@H]32)C1	105% (inactive)
COc1ccc(CN2CCC(N3CCCC3=O)c3cc(Cl)ccc32)cc1 (stereo not given)	80.2% (inactive)
COC(=O)/C=C1\SC(=Nc2cccc(Cl)c2)N(CCc2c[nH]c3ccccc23)C1=O	-37.1% (active)
CN1CCN(CC(=O)N2c3cccc4cccc(c34)N(C(=O)CN3CCN(C)CC3)C2c2cn(-c3ccccc3)nc2-c2cccc([N+](=O)[O-])c2)CC1	-60% (active)
COc1cc2cc3c(nc2cc1OC)CCN3Cc1ccc(NC(=O)Nc2cc(C(F)(F)F)cc(C(F)(F)F)c2)cc1	81.5% (inactive)
CN1COc2ccc3ccccc3c2C1	93.2% (inactive)
COc1ccc(C(=O)CSc2nc(-c3cc(OC)ccc3OC)cc(-c3ccc(OC)cc3)c2C#N)cc1	98.3% (inactive)
O=C1C(Cl)=C(Nc2ccc(S(=O)(=O)c3ccc(NC4=C(Cl)C(=O)c5ccccc5C4=O)cc3)cc2)C(=O)c2ccccc21	32.7% (inactive)
NCCC(=O)c1ccc(Cl)cc1	95.6% (inactive)
COc1ccc(-c2[nH]c3ccccc3c2C=C(C#N)C#N)cc1	-48.9% (active)
CCOC(=O)C1=C(C)NC(C)=C(C(=O)OCC)C1(C)C	69.3% (inactive)
CCOC(=O)c1cc2c(n1Cc1cc(OC)c(OC)c(OC)c1)-c1oncc1CCC2	-8.69% (active)
COc1cccc(-c2cn3nc(-c4cn(C)c5ccccc45)sc3n2)c1	104% (inactive)
c1ccc2cc(Cn3c(-c4cccc5ccccc45)[n+](Cc4ccc5ccccc5c4)c4c5ccccc5c5ccccc5c43)ccc2c1	-54.6% (active)
COc1ccc(Sc2[nH]c(C=O)c3ccccc23)cc1	14.7% (inactive)
C=CCn1c(C)nc2cc(Nc3nc(Cl)nc4ccccc34)ccc21	84.1% (inactive)
N#C/C(=C\c1ccc([N+](=O)[O-])s1)c1nc2cc(Br)ccc2s1	17.7% (inactive)
COc1ccc2c(c1)c(-c1cc(-c3cn(C)c4ccc(OC)cc34)on1)cn2C	101% (inactive)
COc1ccc(-c2nc(SCC(C)C)nc(N/N=C(/C)c3ccc(OC)c(OC)c3)c2C#N)cc1	89.4% (inactive)
